According to PubChem BioAssay AID720700 (The Scripps Research Institute Molecular Screening Center, 2013):
Where “and” joins values, the source holds several entries; their conditions need not be identical. Equal values may be shown once. Hit rate of the full screen: of about 370,000 compounds, about 3,100 (0.84%) were called active. The entries come from a sample that favours actives as a whole. Values without a mark were called inactive. No stated cut-off is given here; in the data, active means inhibition above about 9.5%; inactive means the rest.

The molecules below were run against 1-phosphatidylinositol 4,5-bisphosphate phosphodiesterase gamma-1 (Homo sapiens) (UniProt P19174) (assay: PLC-gamma1 enzyme inhibitors, primary screen, biochemical, fluorescence, purified enzyme (AID 720700)). Details: purified PLC-gamma1, fluorogenic substrate, at 12.2 µM, active compounds read high.
Sequence of 1-phosphatidylinositol 4,5-bisphosphate phosphodiesterase gamma-1 (Homo sapiens) (P19174 whole entry, looked up): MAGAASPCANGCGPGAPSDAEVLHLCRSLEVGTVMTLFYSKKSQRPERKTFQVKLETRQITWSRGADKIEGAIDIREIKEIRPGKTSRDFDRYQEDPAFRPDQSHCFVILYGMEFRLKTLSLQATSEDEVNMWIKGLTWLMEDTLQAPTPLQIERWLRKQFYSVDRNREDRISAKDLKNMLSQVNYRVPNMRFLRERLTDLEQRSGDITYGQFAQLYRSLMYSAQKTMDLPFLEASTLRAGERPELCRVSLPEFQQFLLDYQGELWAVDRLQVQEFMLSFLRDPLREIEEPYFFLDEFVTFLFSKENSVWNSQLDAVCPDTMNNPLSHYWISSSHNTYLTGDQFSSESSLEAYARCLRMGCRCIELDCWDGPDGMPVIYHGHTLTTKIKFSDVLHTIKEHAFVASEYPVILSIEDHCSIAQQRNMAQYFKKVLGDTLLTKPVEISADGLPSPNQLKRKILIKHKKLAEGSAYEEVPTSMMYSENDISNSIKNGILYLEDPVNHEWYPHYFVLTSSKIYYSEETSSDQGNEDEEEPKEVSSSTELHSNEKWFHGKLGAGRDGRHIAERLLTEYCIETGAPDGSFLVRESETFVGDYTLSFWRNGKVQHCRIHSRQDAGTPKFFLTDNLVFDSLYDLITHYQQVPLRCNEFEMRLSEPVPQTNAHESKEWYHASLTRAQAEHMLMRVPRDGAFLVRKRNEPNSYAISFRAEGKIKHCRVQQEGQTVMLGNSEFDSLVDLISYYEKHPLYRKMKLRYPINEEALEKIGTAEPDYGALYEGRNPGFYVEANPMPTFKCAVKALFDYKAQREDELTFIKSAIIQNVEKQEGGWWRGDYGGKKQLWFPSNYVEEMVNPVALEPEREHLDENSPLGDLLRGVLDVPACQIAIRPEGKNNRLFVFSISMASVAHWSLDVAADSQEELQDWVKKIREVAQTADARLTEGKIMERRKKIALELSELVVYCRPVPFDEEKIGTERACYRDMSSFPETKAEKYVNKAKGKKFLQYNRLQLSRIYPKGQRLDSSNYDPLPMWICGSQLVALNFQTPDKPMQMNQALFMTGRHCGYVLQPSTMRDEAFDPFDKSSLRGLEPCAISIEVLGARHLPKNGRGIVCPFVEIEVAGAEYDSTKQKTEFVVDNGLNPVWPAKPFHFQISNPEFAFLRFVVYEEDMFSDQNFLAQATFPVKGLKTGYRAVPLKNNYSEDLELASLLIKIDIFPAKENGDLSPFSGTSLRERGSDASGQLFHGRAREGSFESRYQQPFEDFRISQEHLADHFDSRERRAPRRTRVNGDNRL

Compound | inhibition
Cc1cc(-c2ccc(N)c(C)c2)ccc1N | 2.25%
CCN(CC)P(=O)(Oc1cccc(C)c1)N(CC)CC | 7.26%
O=C(NC1CCCCC1)N1Cc2cc(N3CCCCC3)ccc2-n2nncc2C1 | -5.89%
COC(=O)C1=C(c2ccc(F)cc2OCc2ccccc2)C[C@@H]2CC[C@H]1N2C(=O)NCc1ccc(Cl)cc1 | 4.35%
CC(=O)N1CN2CN(C(C)=O)CC(C(=O)c3ccc(Br)cc3)(C2)C1 | 11.9% (active)
COC(=O)C1=C(c2cccc(OCc3ccccc3)c2)C[C@@H]2CC[C@H]1N2C(=O)NCc1ccc(Br)cc1 | 0.93%
CN(C)CCN(CC1CCCN(Cc2ccccc2F)C1)C(=O)Cc1ccc(F)c(F)c1 (stereo not given) | 1.2%
COC(=O)C1=C(c2ccc(-c3ccccc3)c(F)c2)C[C@@H]2CC[C@H]1N2C(=O)NCc1ccc(F)cc1 | 11.8% (active)
CCOC(=O)C(O)(c1ccc(N)c(OC)c1)C(F)(F)F (stereo not given) | 0.45%
Oc1ccc2c3c1OC1[C@H](O)CC[C@@]4(O)[C@@H](C2)N(CC2CC2)CC[C@]314 (stereo not given in full) | -3.08% and -2.01%
